Results on 84 molecules are retold here after publication PMC4336329 (PLoS ONE, 2015).

The campaign covered roughly 310,000 compounds. About 14,000 (4.5%) showed an effect of 50% or more. The effect is printed as a negative number. The entries come from a sample that favours strong results as a whole.
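Also: peak tail current of the secondary pulse compared with the same well before compound.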

The experiment deals with human ether-à-go-go-related gene (hERG) potassium channel (human, UniProt Q12809). The experiment in a line: primary screen, population patch clamp on CHO cells stably expressing hERG; higher = less effect of the substance.
human ether-à-go-go-related gene (hERG) potassium channel, sequence (Q12809 whole entry, looked up): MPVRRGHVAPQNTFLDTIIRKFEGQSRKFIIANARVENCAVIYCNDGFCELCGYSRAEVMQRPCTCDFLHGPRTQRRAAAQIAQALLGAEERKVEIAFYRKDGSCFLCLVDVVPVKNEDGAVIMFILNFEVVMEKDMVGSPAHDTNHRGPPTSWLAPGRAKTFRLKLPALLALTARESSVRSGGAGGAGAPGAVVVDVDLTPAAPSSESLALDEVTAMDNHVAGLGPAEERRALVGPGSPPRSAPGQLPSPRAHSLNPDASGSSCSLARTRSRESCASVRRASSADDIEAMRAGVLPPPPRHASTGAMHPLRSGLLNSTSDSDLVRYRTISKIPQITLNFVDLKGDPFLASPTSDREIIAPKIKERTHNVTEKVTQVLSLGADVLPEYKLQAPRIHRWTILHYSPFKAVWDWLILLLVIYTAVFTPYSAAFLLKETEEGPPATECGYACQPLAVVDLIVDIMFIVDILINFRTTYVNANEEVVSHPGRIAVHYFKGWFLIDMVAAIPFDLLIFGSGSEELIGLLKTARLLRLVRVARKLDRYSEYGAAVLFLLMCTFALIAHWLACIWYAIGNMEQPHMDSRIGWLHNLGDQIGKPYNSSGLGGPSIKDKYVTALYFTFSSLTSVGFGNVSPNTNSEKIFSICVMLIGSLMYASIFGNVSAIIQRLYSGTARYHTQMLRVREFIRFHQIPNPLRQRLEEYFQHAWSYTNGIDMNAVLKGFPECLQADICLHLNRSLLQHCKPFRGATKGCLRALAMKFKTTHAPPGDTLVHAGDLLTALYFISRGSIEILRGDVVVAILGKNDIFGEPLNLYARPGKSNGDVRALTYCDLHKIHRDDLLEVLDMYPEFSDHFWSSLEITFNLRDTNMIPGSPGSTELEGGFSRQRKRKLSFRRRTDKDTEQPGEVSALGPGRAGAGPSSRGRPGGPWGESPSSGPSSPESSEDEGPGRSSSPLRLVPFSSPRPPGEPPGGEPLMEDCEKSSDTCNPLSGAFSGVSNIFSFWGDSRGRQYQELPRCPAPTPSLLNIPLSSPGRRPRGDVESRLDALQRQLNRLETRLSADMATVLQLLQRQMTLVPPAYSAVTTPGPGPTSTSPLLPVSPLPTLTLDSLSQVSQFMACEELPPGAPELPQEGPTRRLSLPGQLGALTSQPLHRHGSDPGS
`Cn1c(NC(=O)C[n+]2cc(-c3ccc(Cl)cc3)n3c2CCC3)cc(=O)n(C)c1=O.[Cl-]`: the “hERG current change (%, negative = inhibition) at 10uM” value was found to be 11.3%.
The figure for `COc1cccc(C2CCCCN2Cc2nc(-c3ccc(C)o3)oc2C)c1` (stereo not drawn) is -12.5%; for `Cc1ccc(NC(=O)CSc2nnc(-c3cnccn3)n2Cc2ccco2)cc1` it is -21.3%; for `CCCN1CNC(=S)N(Cc2ccccc2)C1` it is 12.2%.
As to `OCC1(Cc2ccc(Cl)cc2)CCN(Cc2ccc(Oc3ncccn3)cc2)CC1`, the “hERG current change (%, negative = inhibition) at 10uM” value is on record as -74.1%.
As to `COc1cc(C=O)ccc1OS(=O)(=O)c1ccccc1[N+](=O)[O-]`, the “hERG current change (%, negative = inhibition) at 10uM” value is on record as 4.1%.
Regarding `CC(=O)C1C(c2cccc(F)c2)c2c(n[nH]c2C)CC1(C)O` (stereo not drawn), the “hERG current change (%, negative = inhibition) at 10uM” value is reported as 15.7%.
The figure for `CC1CN(C(=O)CCC(=O)NCc2ccc(Cl)cc2)c2ccccc2O1` (stereo not drawn) is -53.6%.
`COCCNc1nnc(SC(C)C(=O)Nc2c(C)n(C)n(-c3ccccc3)c2=O)s1` (stereo not drawn): the “hERG current change (%, negative = inhibition) at 10uM” value is 11.8%.
Take `Cc1c(/C=N/NC(N)=O)c2ccccn2c1C(=O)c1ccc(F)cc1`: the “hERG current change (%, negative = inhibition) at 10uM” value was -5.23%.
Take `CN1OC(COC(=O)c2ccc(Cl)cc2)CC1c1ccccc1` (stereo not drawn): the “hERG current change (%, negative = inhibition) at 10uM” value was -4.56%.
The figure for `Cc1ccccc1CSc1nnc(-c2ccco2)n1Cc1ccco1` is -75.4%; for `Cc1onc(-c2ccccc2Cl)c1C(=O)N1CCOC12CCCCC2` it is 1.15%.
In the case of `O=C(NCC1CCCO1)C1CCN(C(=O)c2ccc(Cl)cc2)CC1` (stereo not drawn), the “hERG current change (%, negative = inhibition) at 10uM” value turned out to be -1.73%.
In the case of `CCOC(=O)c1c(CN2CCN(c3ccccc3)CC2)oc2ccc(O)cc12`, the “hERG current change (%, negative = inhibition) at 10uM” value is reported as -4.3%.
Take `CCCCCCCNC(=O)C1(CC2CC(c3ccc(Cl)cc3)=NO2)CCN(C(=O)C2CCCC2)CC1` (stereo not drawn): the “hERG current change (%, negative = inhibition) at 10uM” value is recorded as -55.8%.
The figure for `CC(=O)c1ccc(C(=O)N(CCN(C)C)c2nc3c(Cl)cccc3s2)cc1.Cl` is -48.6%.
To `COc1cccc(NC(=O)CN2CCN(CC(=O)Nc3ccc(F)cc3)CC2)c1` belongs -80.3%; to `CCC(c1nnnn1C(C)(C)C)N1CCN(Cc2ccccc2OC)CC1.Cl` (stereo not drawn), -19.2%.
`C/C=C/c1ccc(OCCCNC)c(OC)c1.O=C(O)C(=O)O`: the “hERG current change (%, negative = inhibition) at 10uM” value is -44.6%.
To `Cc1cc(NC(=O)c2ccc(F)cc2)ccc1NC(=O)c1ccco1` belongs 2.98%; to `C=CCc1ccc(OCCCOc2ccc(C(=O)O)cc2)c(OC)c1`, -1.14%.
The figure for `COc1cccc(NC(=O)CN(C)C(=O)c2cc(S(=O)(=O)N3CCCCC3)ccc2Cl)c1` is -34.7%; for `CCN(Cc1ccccc1)C(=O)c1oc2ccc(S(=O)(=O)N3CCOCC3)cc2c1C` it is -6.06%.
For `Cc1ccc(Cn2c(=N)c(S(=O)(=O)c3ccc(Br)cc3)cc3c(=O)n4ccccc4nc32)cc1`, the “hERG current change (%, negative = inhibition) at 10uM” value was -6.27%.
Consider `O=C(Oc1ccc(F)cc1)c1cccnc1`, for which the “hERG current change (%, negative = inhibition) at 10uM” value was 17.1%.
The figure for `O=C(c1ccccc1)N1CCC(CC2CC(c3ccc(Cl)cc3)=NO2)(C(=O)NCC2CCCCC2)CC1` (stereo not drawn) is -52%; for `CCOC(=O)C1=C(C)N=c2s/c(=C\c3cccc(OCC(=O)O)c3)c(=O)n2C1c1ccccc1OC` (stereo not drawn) it is 28.7%.
The figure for `Cn1cc(CN2CCCC(C(=O)Nc3ccc(-c4cccc(F)c4)cc3)C2)cn1` (stereo not drawn) is -43.9%.
To `Cc1ccc(Cn2nnnc2CN2CCC(c3nc4ccc(Cl)cc4[nH]3)CC2)cc1` belongs 5.01%; to `Cc1csc(C(C#N)C(=O)c2ccncc2)n1` (stereo not drawn), 19.2%; to `O=C(Cn1ncc2c(=O)oc3ccccc3c21)N1CCC(N2CCCCC2)CC1`, -5%.
With `CSCCC(=O)N(C)CC1CCCN(CCc2cccc(C(F)(F)F)c2)C1` (stereo not drawn), the “hERG current change (%, negative = inhibition) at 10uM” value is reported as -74.6%.
As to `COC(=O)c1cc(S(=O)(=O)NCC2CCN(Cc3ccccc3F)CC2)c[nH]1`, the “hERG current change (%, negative = inhibition) at 10uM” value was -21.4%.
The figure for `CCNC(=O)COC(=O)c1cc(-c2ccccc2)nn1-c1ccccc1` is -61.8%; for `COc1ccc(-c2cc(C)no2)cc1S(=O)(=O)NCCCN1CCCCCC1` it is -17.4%.
To `COc1ccc([C@H]2CC(=O)C=C(c3cc(Cl)ccc3OC)C2)cc1` belongs 7.4%.
For the molecule `FC(F)(F)c1ccccc1Nc1nccs1`, the “hERG current change (%, negative = inhibition) at 10uM” value came out at -16.1%.
`CCn1cc(C(=O)N2CCN(c3cccc(Cl)c3)CC2)c2cc(OC)c(OC)cc2c1=O`: the “hERG current change (%, negative = inhibition) at 10uM” value is listed as -64.8%.
Turning to `CCOc1ccc(OCC)c(NC(=O)C2CCCN(S(=O)(=O)c3c(C)n[nH]c3C)C2)c1` (stereo not drawn), the “hERG current change (%, negative = inhibition) at 10uM” value is 8.8%.
Take `COc1ccc(-c2cc3ccccc3n2CC(O)CN2CCC(C)CC2)cc1.O=C(O)C(=O)O` (stereo not drawn): the “hERG current change (%, negative = inhibition) at 10uM” value is -77%.
In the case of `COc1ccc(NC(=O)C2CCN(C(=O)[C@@H]3Cc4ccccc4CN3C(=O)OC(C)(C)C)CC2)cc1`, the “hERG current change (%, negative = inhibition) at 10uM” value came out at 2.02%.
The figure for `COc1cc(C)c(Br)cc1S(=O)(=O)NCCCN1CCOCC1` is 9.66%; for `COC(=O)CN1C(=O)[C@H]2[C@@H](c3ccc(C)o3)N3C(=O)CN(CCO)C(=O)[C@@]3(C)[C@H]2C1=O` it is -2.13%.
To `COc1ccc(OC)c(CN2CCN(Cc3cc(OC)c(OC)c(OC)c3)CC2)c1` belongs 9.45%.
For `CCOC(=O)C1CCN(Cc2ccccc2C)CC1`, the “hERG current change (%, negative = inhibition) at 10uM” value is given as 0.665%.
Turning to `CC(=O)Nc1ccc(S(=O)(=O)N2CCN(S(=O)(=O)c3ccccc3)CC2)cc1`, the “hERG current change (%, negative = inhibition) at 10uM” value is listed as 11.7%.
As to `CCOC(=O)c1ccc(-c2ccc3c(c2)CCC3)nc1C`, the “hERG current change (%, negative = inhibition) at 10uM” value was 12.6%.
The figure for `COCCCNC(=O)CSc1nc2ccccc2c(=O)n1CCCN1CCCCC1` is 2.04%.
The figure for `COC(=O)c1[nH]c2cc(OC)ccc2c1NC(=O)CCN1CCCC(C)(C)C1` is -39.4%; for `COc1ccc(/C=C(\C#N)C(=O)OCC(=O)NCc2ccccc2Cl)cc1` it is 6.86%; for `CCOC(=O)c1[nH]ncc1CN1CCC(Cc2cccc(OC)c2)(C(=O)OCC)CC1` it is -37.6%.
As for `COc1cccc(OCC(O)CN2CC(C)CC(C)C2)c1.Cl` (stereo not drawn), the “hERG current change (%, negative = inhibition) at 10uM” value is recorded as -13.5%.
The figure for `COc1ccc(NC(=O)CN(C)C(=O)c2cn(-c3ccccc3)nc2-c2ccc(OC)cc2)cc1` is -7.66%; for `Cc1ccc(Nc2nnc(SCn3nnc4ccccc4c3=O)s2)cc1` it is 2.83%; for `COC(=O)c1ccc(CSc2nnc(NC(C)C)s2)o1` it is 29.8%.
The figure for `CCN(CC)CCCN(Cc1cc2cc3c(cc2[nH]c1=O)OCO3)C(=S)Nc1ccccc1OC` is -10.5%.
To `Cn1c(N)c(C(=O)COC(=O)/C=C/c2ccc(F)cc2)c(=O)n(C)c1=O` belongs -51.8%; to `Cc1ccc(CCN2CC(C(=O)O)CC2=O)cc1` (stereo not drawn), -0.636%.
As for `O=C(c1ccc(CS(=O)(=O)c2ccc(Br)cc2)o1)N1CCN(c2ccccn2)CC1`, the “hERG current change (%, negative = inhibition) at 10uM” value is recorded as -36%.
To `COc1ccccc1C1CCN(Cc2ccccc2Cl)CC1` belongs -3.3%; to `O=C(NC1=NCCS1)c1cc(Cl)ccc1Cl`, -24%; to `COc1ccc(OC)c(S(=O)(=O)NC2CCN(Cc3ccccc3)CC2)c1`, -4.92%.
In the case of `CN(CC1CCCN(CCc2cccc(C(F)(F)F)c2)C1)C(=O)c1ccc2nc[nH]c2c1` (stereo not drawn), the “hERG current change (%, negative = inhibition) at 10uM” value is listed as -33.1%.
The figure for `CC(C)=CCc1c(O)ccc2c1OC(c1ccc(O)c(O)c1)CC2=O` (stereo not drawn) is 9.78%.
With `O=C(O)C1CC(=O)N(c2ccc(Br)cc2)C1` (stereo not drawn), the “hERG current change (%, negative = inhibition) at 10uM” value was 4.94%.
Take `O=C(c1sc2ccccc2c1Cl)N1CCN(c2ccccn2)CC1`: the “hERG current change (%, negative = inhibition) at 10uM” value is -68.7%.
To `COc1cc(O)c(C(CC(=O)N2CCCC(C)C2)c2ccc3c(c2)OCO3)c(OC)c1` (stereo not drawn) belongs -5.66%; to `Cc1cc(C)c(S(=O)(=O)c2c(C)cccc2C)c(OCC(C)C)n1`, 2.76%; to `CC(C)NC(=S)N1CCN(C(c2ccccc2)c2ccccc2)CC1`, -34.7%.
To `c1ccn2cc(-c3ccc4c(c3)OCCO4)nc2c1` belongs 1.08%.
To `Cc1nc2c(c(=O)c3ccccc3n2C)c(=O)n1C1CCCCCC1` belongs -0.582%; to `CCOc1ccc(N(CC(=O)N2CCN(Cc3ccccc3)CC2)S(C)(=O)=O)cc1`, -12.2%.
As to `COC(=O)c1ccc(CN2CCCCC2)cc1`, the “hERG current change (%, negative = inhibition) at 10uM” value is given as 1.45%.
The figure for `CCN(C(=O)C1CCCN(c2ncnc3c2nc2n3CCCCC2)C1)c1cccc(Cl)c1` (stereo not drawn) is -62.5%; for `O=C(c1ccccc1)c1cccn1CC(=O)N1CCN(C2CCCCC2)CC1` it is -52.6%.
To `CCCCCN(C(=O)CCC(=O)OCc1ccccc1Cl)c1c(N)n(CCCC)c(=O)[nH]c1=O` belongs -49.8%; to `COc1ccc2c(CC(=O)OCC(=O)NC(N)=O)coc2c1`, 0.524%.
Take `CCCc1nc2c(c(=O)c3ccccc3n2C)c(=O)n1C1CCCCCC1`: the “hERG current change (%, negative = inhibition) at 10uM” value is -10.1%.
On to `CC(CNC(=O)c1cc(COc2ccc3ncccc3c2)on1)c1ccccc1` (stereo not drawn), for which the “hERG current change (%, negative = inhibition) at 10uM” value is 9.51%.
For `Cc1cc2c(c(=O)n1CCN(C)C)C(c1ccncc1)C(C#N)=C(N)O2` (stereo not drawn), the “hERG current change (%, negative = inhibition) at 10uM” value is reported as 19.6%.
With `CC1CCCN(C(=O)CNC(=O)Cn2ccc3ccccc3c2=O)C1` (stereo not drawn), the “hERG current change (%, negative = inhibition) at 10uM” value is on record as -5.78%.
To `Cc1ccc(S(=O)(=O)NCC(=O)NCCc2c[nH]c3ccccc23)cc1C` belongs 3.3%; to `Cc1nonc1OCCN1CCN(c2ccc([N+](=O)[O-])cc2)CC1`, -98.3%.
